# In PubChem BioAssay AID683 (University of Pittsburgh Molecular Library Screening Center, 2007):
# The list shows a part of the results. Unmarked numbers belong to inactive results. Cut-off read from the data, not from the text of the source: active = EC50 below about 50 µM; inactive = the rest.
# Experiment: redox cycling H2O2 generation, 1 mM DTT, dose response, artefact control, biochemical, 1.0 mM DTT, Cdc25B catalytic domain (AID 683)
# Settings: cell-free redox cycling H2O2 generation
row,SMILES,EC50 [µM]
1,COc1cccc2c(C)c(C(=O)O)[nH]c12,> 50
2,c1ccc(CSc2nnc(-c3ccco3)c(-c3ccco3)n2)cc1,> 50
